Data on one molecule can be found in the supplement of paper PMC11732987, “Enantioselective OTUD7B fragment discovery through chemoproteomics screening and high-throughput optimisation” (Communications Chemistry, 2025).

Common to all, as to test: log2 ratio of Biotin-Ahx-Ub-VS probe labelling (fragment/DMSO); higher = less target engagement (more negative = stronger competition), active = hit call of the paper (q ≤ 0.05, log2 ratio ≤ -1)
What all share (conditions): compound concentration: 200 uM; treatment time: 3 h

In test [1] the target is T1, USP19 (UniProt O94966).
T1 sequence (whole entry): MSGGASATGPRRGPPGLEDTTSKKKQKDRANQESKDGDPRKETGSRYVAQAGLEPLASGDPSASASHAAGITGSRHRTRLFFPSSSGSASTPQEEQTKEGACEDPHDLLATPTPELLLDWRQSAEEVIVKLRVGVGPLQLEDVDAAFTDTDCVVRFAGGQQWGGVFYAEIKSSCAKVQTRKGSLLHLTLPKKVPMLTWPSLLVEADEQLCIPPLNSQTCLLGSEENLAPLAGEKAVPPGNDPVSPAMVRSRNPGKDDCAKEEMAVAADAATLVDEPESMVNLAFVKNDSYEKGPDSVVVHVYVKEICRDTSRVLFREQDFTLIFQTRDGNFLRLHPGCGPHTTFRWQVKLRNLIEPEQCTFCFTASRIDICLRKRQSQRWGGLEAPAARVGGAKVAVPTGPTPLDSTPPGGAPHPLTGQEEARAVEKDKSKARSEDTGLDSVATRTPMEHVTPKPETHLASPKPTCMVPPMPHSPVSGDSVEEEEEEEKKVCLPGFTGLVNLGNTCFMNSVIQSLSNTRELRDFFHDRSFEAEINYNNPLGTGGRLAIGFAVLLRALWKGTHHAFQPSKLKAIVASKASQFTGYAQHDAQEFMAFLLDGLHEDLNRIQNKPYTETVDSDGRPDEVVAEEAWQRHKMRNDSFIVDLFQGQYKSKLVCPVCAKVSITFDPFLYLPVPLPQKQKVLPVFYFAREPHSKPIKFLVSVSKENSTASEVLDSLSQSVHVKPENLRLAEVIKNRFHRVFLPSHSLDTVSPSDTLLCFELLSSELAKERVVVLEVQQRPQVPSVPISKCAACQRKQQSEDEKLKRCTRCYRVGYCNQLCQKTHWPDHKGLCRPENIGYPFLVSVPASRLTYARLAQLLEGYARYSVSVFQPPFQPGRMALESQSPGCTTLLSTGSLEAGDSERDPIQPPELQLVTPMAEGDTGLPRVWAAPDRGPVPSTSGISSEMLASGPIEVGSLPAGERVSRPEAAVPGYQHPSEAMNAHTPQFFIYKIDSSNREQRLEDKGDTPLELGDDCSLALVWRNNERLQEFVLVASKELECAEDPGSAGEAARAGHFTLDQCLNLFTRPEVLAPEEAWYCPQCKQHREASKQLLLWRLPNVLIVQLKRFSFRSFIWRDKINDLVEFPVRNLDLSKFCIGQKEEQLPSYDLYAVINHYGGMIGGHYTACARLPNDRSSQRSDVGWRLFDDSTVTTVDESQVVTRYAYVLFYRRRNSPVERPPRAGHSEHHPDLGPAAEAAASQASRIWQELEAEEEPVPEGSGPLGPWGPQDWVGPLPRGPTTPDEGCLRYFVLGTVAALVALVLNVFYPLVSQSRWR
A digest of the protocol: (§1)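 Fragment (200 µM) or vehicle was incubated for 3 h with triplicate HEK293T lysate samples of 495 µg, which were then treated with Biotin-Ahx-Ub-VS at 0.5 µM final for 1 h. Labelled DUBs were enriched on NeutrAvidin, digested with LysC and trypsin, and analysed by diaPASEF LC-MS/MS. Values are average log2 fragment/vehicle ratios from an unpaired t-test on global-median-normalised Spectronaut label-free quantities, using proteins with ≥2 unique peptides.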

Test [2] addresses T2, USP22 (UniProt Q9UPT9).
T2 sequence (whole entry): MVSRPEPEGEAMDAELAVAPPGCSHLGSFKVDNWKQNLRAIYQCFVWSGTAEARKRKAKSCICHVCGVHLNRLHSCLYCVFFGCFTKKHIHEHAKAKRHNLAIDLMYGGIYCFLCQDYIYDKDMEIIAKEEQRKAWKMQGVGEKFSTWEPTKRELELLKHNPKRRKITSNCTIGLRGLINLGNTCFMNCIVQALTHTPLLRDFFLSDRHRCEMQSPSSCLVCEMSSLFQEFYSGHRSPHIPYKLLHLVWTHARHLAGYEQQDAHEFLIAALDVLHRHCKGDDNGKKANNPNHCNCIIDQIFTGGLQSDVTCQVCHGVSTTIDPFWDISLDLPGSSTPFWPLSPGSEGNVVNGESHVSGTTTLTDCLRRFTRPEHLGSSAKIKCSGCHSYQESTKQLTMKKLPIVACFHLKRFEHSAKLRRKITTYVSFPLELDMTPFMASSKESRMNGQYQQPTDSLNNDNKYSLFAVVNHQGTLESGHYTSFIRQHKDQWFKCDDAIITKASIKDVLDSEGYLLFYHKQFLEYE
A digest of the protocol: as §1

Test [3] addresses USP24 (UniProt Q9UPU5). The method in brief: as §1
For test [4], the target named is T3, USP25 (UniProt Q9UHP3).
T3 sequence (whole entry): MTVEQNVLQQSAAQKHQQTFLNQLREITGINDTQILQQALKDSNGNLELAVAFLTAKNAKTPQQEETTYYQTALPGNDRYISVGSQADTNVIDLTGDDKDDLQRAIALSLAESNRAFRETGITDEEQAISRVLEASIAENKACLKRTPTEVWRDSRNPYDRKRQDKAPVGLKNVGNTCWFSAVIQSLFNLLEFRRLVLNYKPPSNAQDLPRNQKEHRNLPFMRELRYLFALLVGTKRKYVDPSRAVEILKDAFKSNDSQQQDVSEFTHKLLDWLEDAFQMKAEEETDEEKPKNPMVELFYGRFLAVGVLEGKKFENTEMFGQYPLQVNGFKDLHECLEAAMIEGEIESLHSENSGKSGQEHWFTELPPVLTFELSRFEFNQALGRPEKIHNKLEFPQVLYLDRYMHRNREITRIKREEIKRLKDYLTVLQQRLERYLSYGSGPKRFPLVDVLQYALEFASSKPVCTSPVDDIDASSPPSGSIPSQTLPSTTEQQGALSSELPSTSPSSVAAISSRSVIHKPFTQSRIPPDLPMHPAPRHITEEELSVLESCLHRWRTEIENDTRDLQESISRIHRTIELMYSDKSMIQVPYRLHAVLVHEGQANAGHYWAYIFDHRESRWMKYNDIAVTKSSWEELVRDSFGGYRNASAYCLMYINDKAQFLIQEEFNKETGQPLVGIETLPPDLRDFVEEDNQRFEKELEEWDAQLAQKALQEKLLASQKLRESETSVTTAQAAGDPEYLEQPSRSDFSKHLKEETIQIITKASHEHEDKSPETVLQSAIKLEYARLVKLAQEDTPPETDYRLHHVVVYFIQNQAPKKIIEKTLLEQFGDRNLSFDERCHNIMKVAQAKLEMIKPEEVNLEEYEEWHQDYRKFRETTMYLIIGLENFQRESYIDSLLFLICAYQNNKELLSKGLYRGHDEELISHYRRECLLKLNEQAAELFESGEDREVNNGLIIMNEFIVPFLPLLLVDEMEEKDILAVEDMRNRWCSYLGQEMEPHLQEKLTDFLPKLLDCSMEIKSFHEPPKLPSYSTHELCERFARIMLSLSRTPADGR
The method in brief:
as §1

For test [5], the target named is T4, USP28 (UniProt Q96RU2).
T4 sequence (whole entry): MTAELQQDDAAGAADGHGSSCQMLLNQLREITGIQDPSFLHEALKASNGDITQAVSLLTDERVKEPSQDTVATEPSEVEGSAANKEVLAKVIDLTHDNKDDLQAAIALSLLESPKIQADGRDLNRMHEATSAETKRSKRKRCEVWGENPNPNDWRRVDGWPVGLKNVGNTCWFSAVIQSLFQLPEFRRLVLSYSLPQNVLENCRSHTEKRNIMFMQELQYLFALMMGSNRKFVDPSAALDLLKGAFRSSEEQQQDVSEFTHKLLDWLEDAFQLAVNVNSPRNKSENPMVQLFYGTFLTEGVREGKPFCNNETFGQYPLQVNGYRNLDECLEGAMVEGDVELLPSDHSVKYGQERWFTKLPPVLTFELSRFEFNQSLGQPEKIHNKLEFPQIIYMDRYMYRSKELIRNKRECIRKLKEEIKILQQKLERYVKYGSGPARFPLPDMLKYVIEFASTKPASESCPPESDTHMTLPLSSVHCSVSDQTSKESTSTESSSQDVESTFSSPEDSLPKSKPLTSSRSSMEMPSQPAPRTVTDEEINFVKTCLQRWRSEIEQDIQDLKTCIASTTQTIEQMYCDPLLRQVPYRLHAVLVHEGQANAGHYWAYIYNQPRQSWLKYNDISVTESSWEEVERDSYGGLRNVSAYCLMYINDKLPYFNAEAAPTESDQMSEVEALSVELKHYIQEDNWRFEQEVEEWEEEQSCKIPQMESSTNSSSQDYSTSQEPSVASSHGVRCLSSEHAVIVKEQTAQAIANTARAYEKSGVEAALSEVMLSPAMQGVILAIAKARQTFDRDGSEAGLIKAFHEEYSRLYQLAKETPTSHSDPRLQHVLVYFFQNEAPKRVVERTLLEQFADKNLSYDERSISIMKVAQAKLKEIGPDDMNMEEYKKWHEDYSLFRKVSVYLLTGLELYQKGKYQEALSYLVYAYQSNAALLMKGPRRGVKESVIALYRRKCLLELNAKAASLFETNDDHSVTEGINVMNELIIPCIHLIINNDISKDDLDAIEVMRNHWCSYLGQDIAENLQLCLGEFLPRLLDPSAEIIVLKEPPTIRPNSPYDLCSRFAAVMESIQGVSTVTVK
A digest of the protocol: as §1

A number with no mark means an inactive call.

Sequence of USP24 (Q9UPU5 whole entry): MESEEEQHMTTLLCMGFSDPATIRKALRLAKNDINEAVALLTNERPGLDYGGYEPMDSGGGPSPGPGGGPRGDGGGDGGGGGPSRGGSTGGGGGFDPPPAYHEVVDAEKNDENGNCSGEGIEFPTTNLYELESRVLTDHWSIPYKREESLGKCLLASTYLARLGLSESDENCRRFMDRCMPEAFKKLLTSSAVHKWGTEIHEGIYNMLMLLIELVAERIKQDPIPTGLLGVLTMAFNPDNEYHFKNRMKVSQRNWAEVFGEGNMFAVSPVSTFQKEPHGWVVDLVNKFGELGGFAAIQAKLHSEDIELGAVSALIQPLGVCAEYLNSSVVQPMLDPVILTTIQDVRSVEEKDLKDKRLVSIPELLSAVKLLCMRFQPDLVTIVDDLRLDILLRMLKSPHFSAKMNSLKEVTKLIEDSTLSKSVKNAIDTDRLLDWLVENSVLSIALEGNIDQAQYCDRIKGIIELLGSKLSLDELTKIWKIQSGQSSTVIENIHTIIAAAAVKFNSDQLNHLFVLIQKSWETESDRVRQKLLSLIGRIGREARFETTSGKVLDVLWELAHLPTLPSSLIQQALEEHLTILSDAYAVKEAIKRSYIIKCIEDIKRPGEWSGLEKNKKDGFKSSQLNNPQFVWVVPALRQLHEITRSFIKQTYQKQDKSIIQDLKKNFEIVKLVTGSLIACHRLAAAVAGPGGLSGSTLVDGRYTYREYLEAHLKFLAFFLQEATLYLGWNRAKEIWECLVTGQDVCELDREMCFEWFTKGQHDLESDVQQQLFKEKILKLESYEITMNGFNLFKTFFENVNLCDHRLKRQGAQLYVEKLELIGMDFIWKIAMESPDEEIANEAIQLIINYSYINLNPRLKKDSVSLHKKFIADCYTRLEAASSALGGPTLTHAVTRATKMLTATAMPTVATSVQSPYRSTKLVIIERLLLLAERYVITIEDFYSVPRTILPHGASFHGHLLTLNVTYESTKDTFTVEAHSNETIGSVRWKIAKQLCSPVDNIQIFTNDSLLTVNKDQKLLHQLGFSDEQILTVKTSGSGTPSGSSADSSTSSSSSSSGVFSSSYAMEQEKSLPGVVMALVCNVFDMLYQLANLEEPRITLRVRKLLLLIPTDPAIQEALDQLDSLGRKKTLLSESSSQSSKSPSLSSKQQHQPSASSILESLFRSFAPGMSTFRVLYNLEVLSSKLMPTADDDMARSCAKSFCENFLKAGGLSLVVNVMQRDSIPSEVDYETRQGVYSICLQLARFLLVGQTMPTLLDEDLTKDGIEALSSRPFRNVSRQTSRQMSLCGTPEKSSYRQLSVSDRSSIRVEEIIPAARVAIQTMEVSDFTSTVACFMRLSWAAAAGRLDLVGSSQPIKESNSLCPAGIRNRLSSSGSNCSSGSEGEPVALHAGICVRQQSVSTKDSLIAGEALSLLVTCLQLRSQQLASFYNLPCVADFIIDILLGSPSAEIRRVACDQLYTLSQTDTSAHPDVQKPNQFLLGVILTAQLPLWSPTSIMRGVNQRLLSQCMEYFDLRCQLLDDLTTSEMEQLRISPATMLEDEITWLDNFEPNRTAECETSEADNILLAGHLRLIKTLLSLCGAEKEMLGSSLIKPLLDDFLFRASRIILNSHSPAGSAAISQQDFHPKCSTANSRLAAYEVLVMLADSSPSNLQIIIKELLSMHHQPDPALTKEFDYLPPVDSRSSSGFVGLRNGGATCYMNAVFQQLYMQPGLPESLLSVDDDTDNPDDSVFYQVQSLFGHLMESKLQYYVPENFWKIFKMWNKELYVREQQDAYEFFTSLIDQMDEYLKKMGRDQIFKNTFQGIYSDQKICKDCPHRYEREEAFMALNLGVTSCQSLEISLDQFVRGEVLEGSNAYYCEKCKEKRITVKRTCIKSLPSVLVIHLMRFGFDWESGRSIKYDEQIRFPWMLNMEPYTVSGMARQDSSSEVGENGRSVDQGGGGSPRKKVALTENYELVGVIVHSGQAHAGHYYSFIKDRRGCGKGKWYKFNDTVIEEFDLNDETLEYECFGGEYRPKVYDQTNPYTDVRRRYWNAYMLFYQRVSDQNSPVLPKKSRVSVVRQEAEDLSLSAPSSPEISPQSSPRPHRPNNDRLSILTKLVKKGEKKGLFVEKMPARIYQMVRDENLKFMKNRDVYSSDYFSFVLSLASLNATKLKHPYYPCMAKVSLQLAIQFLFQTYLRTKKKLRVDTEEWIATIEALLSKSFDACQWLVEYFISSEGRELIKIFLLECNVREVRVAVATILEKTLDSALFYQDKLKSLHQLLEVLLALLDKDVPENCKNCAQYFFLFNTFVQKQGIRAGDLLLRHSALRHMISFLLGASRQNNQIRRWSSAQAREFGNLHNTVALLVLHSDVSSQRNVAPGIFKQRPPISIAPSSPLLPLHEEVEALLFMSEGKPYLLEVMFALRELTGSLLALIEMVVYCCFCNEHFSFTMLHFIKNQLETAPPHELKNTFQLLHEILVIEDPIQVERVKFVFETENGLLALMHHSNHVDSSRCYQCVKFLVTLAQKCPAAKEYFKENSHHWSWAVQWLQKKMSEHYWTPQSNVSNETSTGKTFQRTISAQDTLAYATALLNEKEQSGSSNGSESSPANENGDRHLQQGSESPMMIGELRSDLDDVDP

For the molecule `O=C(CCl)Nc1cc(Cl)ccc1-n1cncn1`, the “log2 ratio of Biotin-Ahx-Ub-VS probe labelling” value in test [1] is -0.987; in test [2], -0.15; in test [3] it was -1.34 (active); in test [4], -1.65 (active); in test [5] it was -2.34 (active).
